Screening results deposited in PubChem by several laboratories.
An excerpt weighted towards active compounds, which were near 2.6% of everything screened.
TLR9-MyD88 inh: inhibitors of human TLR9-MyD88 binding; CHO BLA complementation TLR9-MyD88, CCF4 FRET ratio; inhibition, % at 4.98 µM; AID 504734; Q9NR96+Q99836; actives 0.21% (n = 340,000);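 active means inhibition above the mean over all tested compounds plus 3 SD, cut at about 21% in these data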
TLR4 MyD88 comp: inhibitors of human TLR4-MyD88 binding. O00206+Q99836. HeLa CL3-4 TLR4/MyD88 BLA complementation, FRET ratio. inhibition, % at 8.4 µM. actives 0.18% (n = 200,000). AID 861; in the data active means inhibition above about 25%
Target sequence (O00206 whole entry, looked up): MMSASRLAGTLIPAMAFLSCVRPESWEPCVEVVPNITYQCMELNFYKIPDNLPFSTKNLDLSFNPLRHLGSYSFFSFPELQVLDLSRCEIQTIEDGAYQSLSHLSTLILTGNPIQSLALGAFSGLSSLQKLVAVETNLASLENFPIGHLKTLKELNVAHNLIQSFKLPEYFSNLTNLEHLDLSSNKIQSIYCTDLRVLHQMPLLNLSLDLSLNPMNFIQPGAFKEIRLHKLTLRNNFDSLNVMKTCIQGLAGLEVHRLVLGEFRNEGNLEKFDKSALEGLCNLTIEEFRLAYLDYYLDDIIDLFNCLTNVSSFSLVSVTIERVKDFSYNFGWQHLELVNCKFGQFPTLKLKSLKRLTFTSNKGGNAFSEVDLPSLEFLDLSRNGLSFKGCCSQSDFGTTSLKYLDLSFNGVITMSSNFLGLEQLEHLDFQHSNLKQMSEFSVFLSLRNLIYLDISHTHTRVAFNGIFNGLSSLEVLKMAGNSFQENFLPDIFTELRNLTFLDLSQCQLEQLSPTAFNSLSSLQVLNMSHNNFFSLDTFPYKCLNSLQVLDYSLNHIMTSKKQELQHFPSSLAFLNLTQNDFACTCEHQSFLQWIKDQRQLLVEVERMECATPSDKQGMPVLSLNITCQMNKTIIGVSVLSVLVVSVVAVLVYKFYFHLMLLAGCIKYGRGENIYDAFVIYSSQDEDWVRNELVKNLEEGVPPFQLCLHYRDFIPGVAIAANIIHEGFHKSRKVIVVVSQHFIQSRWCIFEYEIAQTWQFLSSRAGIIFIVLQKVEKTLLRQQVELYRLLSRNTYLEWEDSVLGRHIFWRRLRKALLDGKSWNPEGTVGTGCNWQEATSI
Target sequence (Q99836 whole entry, looked up): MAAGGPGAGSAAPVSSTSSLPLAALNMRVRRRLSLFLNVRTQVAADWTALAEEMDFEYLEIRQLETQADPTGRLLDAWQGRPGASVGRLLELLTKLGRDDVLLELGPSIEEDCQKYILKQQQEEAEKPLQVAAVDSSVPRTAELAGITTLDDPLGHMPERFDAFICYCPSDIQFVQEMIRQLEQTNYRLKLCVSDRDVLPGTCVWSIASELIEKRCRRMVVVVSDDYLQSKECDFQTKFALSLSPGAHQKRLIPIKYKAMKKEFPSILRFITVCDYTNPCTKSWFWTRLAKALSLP
ABHD5-PLIN5 inh: inhibitors of human ABHD5-perilipin-5 interaction | Q00G26+Q8WTS1 | Split G. princeps luciferase complementation, luminescence, 4 h | inhibition, % at 4 µM | actives 0.78% (n = 360,000) | AID 602281;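 active means inhibition above the mean inhibition across every tested compound plus 3 SD, cut at about 22% in these data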
PRMT1 FP inh: inhibitors of human PRMT1. Q99873. AID 652257. inhibition, % at 2.79 µM. actives 1.3% (n = 370,000). recombinant PRMT1, activity-based probe fluorescence polarization;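 active means inhibition above about 21% made by adding two undisclosed values, limit read from the data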
Exocytosis inh: blocks lytic granule exocytosis; TALL-104 LAMP-1 surface exposure, flow cytometry; cells stimulated with thapsigargin and PMA; inhibition, % at 10 µM; actives 0.66% (n = 360,000); AID 651702;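 active means inhibition above about 55%, limit read from the data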
NOD2 RIPK2 PPI: blocks binding of human NOD2 to RIPK2. O43353. CHO BLA complementation NOD2-RIPK2, CCF4 ratio. inhibition, % at 4.98 µM. actives 0.38% (n = 360,000). AID 624267; in the data active means inhibition above about 21%
ABHD5 PLIN5 conf: confirmation of human ABHD5-PLIN5 interaction inhibitors. shares compounds with ABHD5-PLIN5 inh. biochemical ABHD5-PLIN5 interaction, luminescence. inhibition, % at 4 µM. actives 67% (n = 2,200). AID 651612; in the data active means inhibition above about 23%
HNF4 split-luc: HNF4 split-luciferase signal hit, counter-screen | shares compounds with ABHD5-PLIN5 inh | HNF4 dimerization, luminescence, biochemical | inhibition, % at 4 µM | actives 77% (n = 2,200);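 active means mean inhibition across replicate wells exceeding the computed hit threshold, cut at about 13% in these data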;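 further: light from luciferase halves that rejoin when HNF4 fusion proteins dimerize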
A number is an active result; i = inactive; nt = no result given.

SMILES	TLR9-MyD88 inh	TLR4 MyD88 comp	ABHD5-PLIN5 inh	PRMT1 FP inh	Exocytosis inh	NOD2 RIPK2 PPI	ABHD5 PLIN5 conf	HNF4 split-luc
COC(=O)Cc1nnn2c1[C@H](C)[C@H](C(C)(C)C)OCC2	nt	nt	nt	i	nt	nt	nt	nt
CC1(C)c2ccccc2N2CC(=O)NC21/C=C/c1ccco1 (configuration not stated)	i	i	26.9	i	i	i	i	21.3
CCOc1cc(/C=C2\CN(C)C/C(=C\c3ccc(O)c(OCC)c3)C2=O)ccc1O	i	nt	78	i	i	i	97	88
CSCCC(NC(=O)OCc1ccccc1)C(=O)NC(Cc1c[nH]c2ccccc12)C(=O)O (configuration not stated)	nt	nt	nt	i	nt	nt	nt	nt
O=S(=O)(Nc1c(O)ccc2ccccc12)c1cccc2ccccc12	i	nt	i	nt	i	i	nt	nt
Cc1onc(-c2ccccc2)c1C(=O)NCC1CCN(C(=O)C(=O)c2cccs2)CC1	nt	nt	nt	i	nt	nt	nt	nt
CSc1nnc(NC(=O)c2nc(S(=O)(=O)Cc3cccc(C)c3)ncc2Cl)s1	i	nt	30	i	i	i	86	56
CC1CN(c2cc(=O)n(-c3ccccc3)c(=O)[nH]2)CC(C)O1 (configuration not stated)	i	i	35.5	i	i	i	i	i
O=C(CNC(=O)c1ccccc1F)NCc1ccccn1	i	nt	i	i	i	i	nt	nt
CSc1nc(=O)[nH]nc1Sc1ccccc1	i	nt	33	i	i	i	48	53
CNC(=S)N(C)/N=C1/C(=O)N(Cc2c(Cl)cccc2Cl)c2ccccc21	i	nt	26.7	i	i	i	i	15.9
Cc1ccc2[nH]c(=O)c(CN(Cc3ccco3)S(=O)(=O)c3c(C)ccc4nsnc34)cc2c1	i	i	24.8	i	i	i	32.6	43.0
CC1(C(=O)NCc2ccc(C(F)(F)F)cc2)CCN1Cc1ccc(-c2ccccc2)o1 (configuration not stated)	nt	nt	30.7	i	i	i	i	25.2
O=C(/C=C/c1ccc(Cl)cc1)c1cccnc1	i	i	80	i	i	i	96	100
COc1ccccc1NC(=O)Cn1ncc2c1-c1ccccc1OC2	i	i	i	i	i	i	nt	nt
COc1cccc(C(=O)N[C@H](C(=O)N2CCC[C@H]2C(=O)NCc2ccccc2)c2ccccc2)c1	nt	nt	nt	i	nt	nt	nt	nt
CCCCn1nnc(NC(=O)c2sc3cc(Cl)ccc3c2Cl)n1	i	i	i	i	i	i	nt	nt
Cc1nnc(NC(=O)c2nc(S(=O)(=O)Cc3ccccc3C)ncc2Cl)s1	i	nt	31	i	i	i	72	48
COc1ccc(OC)c(C(c2c(O)nc(SC)[nH]c2=O)c2c(O)nc(SC)[nH]c2=O)c1	i	nt	26	i	i	i	52	49
CCOc1ccccc1CNC(=O)Cn1ccc2cc(S(=O)(=O)N3CCCCCC3)ccc21	i	nt	i	i	i	i	nt	nt
O=C(NCc1ccccc1)C(c1ccncc1)n1c(=O)c(-c2ccco2)nc2ccccc21 (configuration not stated)	nt	nt	35.8	i	i	i	31.4	13.9
O=C(COc1ccccc1/C=C\c1[nH]c(=O)[nH]c(=O)c1[N+](=O)[O-])Nc1ccccc1	i	i	30.4	i	i	i	86.8	84.2
O=C(O)C1CCCN(S(=O)(=O)c2ccccc2)C1 (configuration not stated)	i	i	i	i	i	i	nt	nt
COCC(=O)N1C[C@H]2CON(C)[C@H]2C[C@H]1c1cccc(-c2cc(Cl)cc(Cl)c2)c1	nt	nt	nt	i	nt	nt	nt	nt
CNC[C@@H]1Oc2ccc(NS(=O)(=O)c3ccc(Cl)cc3)cc2C(=O)N([C@H](C)CO)C[C@@H]1C	i	nt	24.9	i	i	i	i	i
SMILES	TLR9-MyD88 inh	TLR4 MyD88 comp	ABHD5-PLIN5 inh	PRMT1 FP inh	Exocytosis inh	NOD2 RIPK2 PPI	ABHD5 PLIN5 conf	HNF4 split-luc
O=C1Nc2ccccc2/C1=C/c1ccccc1F	i	nt	27	i	i	i	44	41
Cn1cnc([N+](=O)[O-])c1Sc1ncn[nH]1	i	nt	i	i	i	i	nt	nt
CN1[C@@H](Cc2ccccc2)COc2cc(F)ccc2S1(=O)=O	nt	nt	nt	i	nt	nt	nt	nt
COc1ccc(C(=O)Nc2ccc(C)cc2C(=O)c2ccccc2)cc1	i	i	i	i	i	i	nt	nt
COC(=O)[C@]12C[C@H](CC(=O)NCC3CCCCC3)C(=O)N(CCC3=CCCCC3)C1=C[C@H](COCc1ccccc1)O[C@@H]2C	nt	nt	nt	i	nt	nt	nt	nt
OC(CNCC1CCCO1)Cn1c2ccc(Cl)cc2c2cc(Cl)ccc21 (configuration not stated)	i	i	35	i	i	i	i	i
O=C(O)c1cccc(-n2sc3ccccc3c2=O)c1	i	nt	109	93	i	i	97	120
CC(C)(C)c1cc(=O)n(-c2ccccc2)[nH]1	i	i	26	i	i	i	i	i
CCc1ccc2[nH]c(C(=O)Nc3ccc(Br)c(C)n3)cc2c1	i	nt	i	i	i	i	nt	nt
COc1ccc(-c2csc3ncnc(N4CCN(c5ccc(OC)cc5)CC4)c23)cc1	i	nt	i	i	i	i	nt	nt
CC(C)SC1=NC(C)(C)C=C(/C=C/c2ccc(Cl)cc2Cl)N1	i	i	38.9	i	i	i	25.2	30.5
CCOc1ccc(CCN2C(=S)N([C@@H](Cc3ccc(O)cc3)CN3CCC[C@@H]3CN3C(=S)NC[C@@H]3CC(C)C)C[C@@H]2Cc2ccccc2)cc1	nt	nt	i	i	i	i	nt	nt
Cc1ccc(S(=O)(=O)c2c(N)n(CCCN(C)C)c3nc4ccccc4nc23)cc1	i	nt	i	i	i	i	nt	nt
O=C(/C=C/c1ccccc1Cl)c1cccnc1	i	i	71	i	i	i	100	102
COc1ccc(S[C@]2(C(=O)NCCc3ccccc3)CC(=O)N[C@@H]2c2ccc(OC)cc2)cc1	nt	nt	nt	i	nt	nt	nt	nt
C=CCn1c(SCC(=O)NC2CCCC2)nc2scc(-c3ccco3)c2c1=O	i	i	43	i	i	i	36	86
CC(=O)Nc1ccc(NC(=O)COC(=O)/C(=C/c2ccccc2)n2nnnc2C)cc1	i	nt	40.2	i	i	i	52.4	51.0
CCOC(=O)C1CCCN(C(=O)c2cc(Nc3ccc(OC)cc3)nc3ccccc23)C1 (configuration not stated)	i	i	28.6	i	i	i	42.3	nt
Cc1ccccc1-c1ccc2c(c1)[C@@H]1C[C@H]3[C@@H](CN1CC2)[C@H](C)OC(C1CCCCC1)N3C (some centres not stated)	nt	nt	nt	i	nt	nt	nt	nt
CCOC(=O)CC1(Cc2ccccc2)Oc2ccccc2O1	nt	nt	nt	i	nt	nt	nt	nt
N#CCCN(C(=O)CSc1ncccn1)c1ccc2c(c1)OCCO2	i	nt	i	i	i	i	nt	nt
NC(=O)C1=C[C@H](c2coc3ccccc3c2=O)C[C@H](OCCCCO)O1	i	i	23	i	i	i	i	i
